Screens from PubChem BioAssay.
KDM5B inh: Primary screen for KDM5B Histone Demethylases FDH-coupled qHTS; Lysine-specific demethylase 5B (Homo sapiens), Q9UGL1; 2.6% of 220,000 active; KDM5B demethylase, FDH-coupled NADH fluorescence (FDH is formaldehyde dehydrogenase); AID 1347165, 2019; Potency, µM (highest dose often 57.7 µM), usual class: inhibitors; active means well fitted inhibition curve with a large enough effect; further: 0% is about no effect; nearly all actives have a fitted effect of over 70% in size
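Coupled FDH/NAD⁺ fluorescence readout. KDM5BΔAP 200 nM final; compound titration, 10 min RT preincubation; substrate mix 12.5 µM H3K4me3, 25 µM 2-OG, 50 µM Fe(II), 100 µM ascorbate, 0.25 mM NAD⁺, 0.25 U/mL FDH; ΔRFU over 30 min.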
* hit, by the source's call; i = inactive. The entries come from a sample that favours hits as a whole. Potency means the concentration at half of the fitted maximal effect.

SMILES	KDM5B inh
Cn1c(SCc2csc(-c3ccccn3)n2)nnc1C1CC1	i
Cc1ccsc1C(=O)N(Cc1ccccn1)C1CC1	i
COCCN(Cc1cnn(-c2ccccc2C)c1)CC1CC1	i
COc1ccc(-c2onc(C)c2-c2ccc(OC)c(OC)c2)c(O)c1	i
COc1ccc(-c2nc(-c3c(C)noc3C)cc3cc(CO)oc23)cn1	35µM*
CCOc1cccc(-c2noc(-c3nnn4c3COC(c3cccc(OC)c3)C4)n2)c1 (stereo unspecified)	25µM*
COc1ccc(S(=O)(=O)Oc2ccc3c(c2)O/C(=C\c2cc(OC)ccc2OC)C3=O)cc1	i
C[S+](=O)([O-])c1ccc(-c2nc(C(=O)NCc3cccnc3)n3ccccc23)cc1	i
O=C(O)CNS(=O)(=O)c1c(F)cc(F)cc1Br	i
CN1CCC([C@@H]2CN(C(=O)c3ccc4cc[nH]c4c3)C[C@H]2C(N)=O)CC1	20µM*
CCOc1cc2c(cc1NC(=O)Cc1ccc(OC)cc1)OC(C)C2 (stereo unspecified)	i
Cc1cccc(CN2CCCC(O)(CN3CCNC(=O)C3(C)C)C2=O)c1 (stereo unspecified)	i
O=C(NCc1cccs1)c1ccc2ccccc2c1	i
CC1(C)CC(NC(=S)Nc2ccccc2F)CC(C)(C)N1	i
COc1nccnc1NC1CCN(C(=O)Cc2ccccc2F)CC1	35µM*
O=C(c1cc(F)ccc1F)N1CCC(n2cc(-c3nc(C4CC4)no3)nn2)C1 (stereo unspecified)	i
COC(=O)c1sc2cccc(F)c2c1S(=O)(=O)N1CCN(c2cc(C)ccc2C)CC1	i
COc1ncccc1-c1cccc(CCOc2cnc3c(ccn3CC(=O)O)c2)c1	40µM*
OCC1CN(Cc2cccnc2)CCC12CCN(Cc1cccc(O)c1)CC2 (stereo unspecified)	i
CCOC(=O)c1[nH]c(C)c(C(=O)Cn2cnc3ccccc3c2=O)c1C	i
CC(=O)c1ccc(OCc2ccc(C(N)=O)cc2)cc1	i
COc1ccc(NC(=O)c2cc3c(N4CCSCC4)nc(C)cn3n2)cc1F	28µM*
CC(NC(=O)c1cc2n(n1)CC(c1ccc(Cl)cc1)OC2)c1ccc(F)cc1 (stereo unspecified)	i
CCCCn1nc(C(=O)N[C@@H](Cc2ccccc2)C(=O)O)c2ccccc2c1=O	i
Cc1c(C(=O)O)sc2ncnc(NCC3(O)CCCCC3)c12	20µM*
SMILES	KDM5B inh
CC1=C[C@@H](CN(C)Cc2cccnc2)[C@H](C(C)C)C[C@H]1Cc1nnc(-c2ccc([N+](=O)[O-])cc2)o1	13µM*
O=C(Nc1cccc(-c2nnc3n2CCCC3)c1)C1CC1	i
CCCCCC1=CCC/C1=N/NC(=S)NCCOC	i
Cn1nc(C(=O)Nc2ccc3c(c2)OCCO3)c2ccccc2c1=O	i
Cc1ccc(C(=O)N2CCC3(CC2)N=C(c2ccc(C)cc2)NO3)cc1	i
Cc1ccc(-n2nc(CO)c(C(=O)NCc3ccc4c(c3)OCO4)n2)cc1	i
O=C(O)C(F)(F)c1ccc(F)cc1	i
COCCN1C(=O)[C@@H]2C[C@@H](CN2Cc2cccc(OC)c2)Oc2ccccc21	i
COC(=O)c1cccc(S(=O)(=O)Oc2ccc3c(C)cc(=O)oc3c2C(C)=O)c1	i
COc1ccc(C(=O)NCC2COc3ccccc3O2)cc1OC (stereo unspecified)	i
CN(C)C[C@@H]1CN(S(C)(=O)=O)C[C@H]1NC(=O)c1ccc(Cl)s1	i
COCc1nc2c(NC(=O)CC3CCCCC3)cccn2n1	i
Cc1ccc2[nH]c(=O)c(CCC(=O)N3CCN(CC(C)C)CC3)cc2c1	22µM*
C=CCc1ccccc1OCCN(C)Cc1nc(C)ccc1O	i
CC(C)c1noc(-c2cccn3c(CNC(=O)c4ccc(F)cc4Cl)nnc23)n1	25µM*
CN(CC(=O)NC(=O)Nc1ccccc1F)Cc1cccc(C#N)c1	i
CCCc1ccc(NC(=O)C2CCCN(c3cnccn3)C2)cc1 (stereo unspecified)	i
COCCN1CCOc2nc(-c3cccc(OC(F)(F)F)c3)ncc2C1=O	i
N#Cc1ccc(NCCc2cccc3cccnc23)nc1	i
COc1cccc(C2CCCN2C(=O)NCCn2ccnc2)c1 (stereo unspecified)	i
O=C(Cc1cccs1)NCCc1ccc(Cl)cc1	i
COc1ccc(CN2CCC3(C2)NC(=O)c2ccccc2O3)cc1 (stereo unspecified)	i
O=C(Nc1cccc(C(F)(F)F)c1)c1nc2c(o1)CCN(Cc1ccc(F)cc1)CC2	40µM*
COc1ccc(C(=O)NCC2Cn3cccc3C(=O)N2CC(C)C)cc1 (stereo unspecified)	i
Cc1cc(NC(=O)COc2ccccc2C(=O)c2cc(C#N)c(=O)n(C(C)C)c2)ccc1N1CCCC1	i
SMILES	KDM5B inh
O=C(Nc1cccnc1)[C@@H]1C[C@@H](c2ccc(F)cc2)N(CCOc2ccccc2)C1	i
Cc1cc(C(=O)N2CCN(S(=O)(=O)c3ccc(C#N)cc3)CC2)c(C)n1C(C)C	i
COc1cccc2cc(-c3cc(=O)oc4ccc(OS(C)(=O)=O)cc34)oc12	i
CN1CCC([C@@H]2CN(C(=O)c3ccccc3Cl)C[C@H]2C(N)=O)CC1	i
CC(=O)Nc1cccc(-c2cc(-c3c(C)noc3C)c3cncn3c2)c1	40µM*
O=C(CCC[C@@H]1[C@H]2CCCN3CCC[C@@H](CN1Cc1ccccc1)[C@@H]23)Nc1cccnc1	i
CC1=C[C@@H](CNCc2cccnc2)[C@H](C(C)C)C[C@H]1Cc1nnc(-c2ccccc2)o1	i
Cc1ccc(-c2noc([C@@H]3Cc4nc[nH]c4CN3C(=O)COCC(=O)O)n2)cc1	i
CN1CCOc2c(C(=O)NCCN3CCNC3=O)cc(-c3cccc4[nH]ccc34)cc21	32µM*
C#CCN(C)C[C@@H]1C=C(C)[C@H](Cc2nnc(-c3ccc(C)cc3)o2)C[C@H]1C(C)C	i
CC(=O)Nc1cccc(-c2csc(Nc3ccc(O)cc3C)n2)c1	i
CSc1ccccc1C(=O)Nc1ccccc1Sc1ccccc1	i
CCOc1ccccc1C1NC(=O)NC(CN2CCN(c3ccccn3)CC2)=C1C(=O)OC (stereo unspecified)	i
Nc1c(C(=O)NC2CCCC2)cnn1-c1ccccc1	i
CCc1nncn1C1CCN(S(=O)(=O)c2ccc(Cl)c(C)c2)CC1	i
Cc1ncc(CO)c(CN2CCCC3(Cc4ccccc4CNC3=O)C2)c1O (stereo unspecified)	79µM*
Cc1cccc(C2(c3cccc(C)c3)CC2C(=O)N/N=C/C=C/c2ccccc2)c1 (stereo unspecified)	i
COCCn1c(C)nnc1-c1cc(-c2cccc(CO)c2)ccn1	i
Cn1cccc1CN1CCC2(CC1)CN(c1ncccn1)CC2CO (stereo unspecified)	32µM*
COc1cc(CN2C(=O)C(=O)c3cc(C)ccc32)ccc1OCCC(C)C	i
COc1cccc(F)c1-c1ccc2c(n1)c(=O)ncn2Cc1ccccc1	i
C#CCNC(=O)c1csc(-c2ccc(C)cc2)n1	i
O=C(Cn1cccc1-c1nc(-c2ccccc2)no1)NCc1ccc(Cl)cc1	i
